These results are taken from ChEMBL document CHEMBL1157539, “Thousands of chemical starting points for antimalarial lead identification” (Nature, 2010).

Molecules are shown by their SMILES.

Holding throughout (assay type): functional
In experiment [1] the test system is Plasmodium falciparum. Kind of experiment: GSK_TCMDC: Inhibition of Plasmodium falciparum 3D7 in whole red blood cells, using parasite LDH activity as an index of growth. Test compounds present at 2uM.
The subject of experiment [2] is Plasmodium falciparum. Briefly: GSK_TCMDC: Inhibition of Plasmodium falciparum Dd2 in whole red blood cells, using parasite LDH activity as an index of growth. Test compounds present at 2uM.
Experiment [3] concerns HepG2. Kind of experiment: GSK_TCMDC: Percent inhibition of human HepG2 cell line. Test compounds present at 10uM.

As a reminder, the Inhibition is the change of the read-out against control, counted positive when it falls. High values mean a strong effect, low ones a weak effect. As for `CCN(CC1CCN(CC2(O)CCOCC2)CC1)c1cc(C)nc(Nc2ccc(Cl)cc2)n1`, the Inhibition was 100% in experiment [1], 99% in experiment [2] and 34% in experiment [3].
Take `Cc1cccc2nc(-c3ccc(-c4cccc(CNCc5cccc(N)c5)c4)cc3)[nH]c12.O=C(O)C(F)(F)F`: the Inhibition in experiment [1] was 100%; in experiment [2] it was 87%; in experiment [3], 0%.
For `COc1cccc(-c2cccc(CNC3CCN(CC4Cn5c(=O)ccc6ccc(F)c4c65)CC3)c2)c1.O=C(O)C(F)(F)F` (centres undefined) the same measures were 99%, 15% and 23%.
Taken in the same sequence, the figures for `CCCN(CCC)C(=O)c1cc(C(=O)N[C@@H](Cc2ccccc2)[C@H](O)CNC2CC2)cc(N2CCCCS2(=O)=O)c1` were 100%, 98% and 0%.
For `O=C(Nc1cccc(-c2csc(-c3nc4ccccc4[nH]3)c2)c1)c1ccncc1` the same measures were 100%, 61% and 64%.
Regarding `COc1ccc2c(c1)OC(C)(C)CC2=NOS(=O)(=O)c1ccc(C)cc1`, the Inhibition in experiment [1] was determined as 97%; in experiment [2] it was 12%; in experiment [3] it was 10%.
Take `O=C(/C=C/c1ccc(Cl)c(Cl)c1)NCCCCCN1CCC(C(=O)Nc2ccc(F)c(Cl)c2)CC1`: the values for the Inhibition in experiment [1], in experiment [2] and in experiment [3] were 100%, 0% and 25%, respectively.
Taken in the same sequence, the figures for `CCCN1CCN(c2cc(NCC)c3c4c(onc24)-c2ccccc2C3=O)CC1` were 96%, 11% and 4%.
Taken in the same sequence, the figures for `COCCN1CCC(N(CC2(O)CCN(c3ccc(C(F)(F)F)cc3)CC2)C(=O)Cn2c(SCc3cccc(F)c3F)cc(=O)c3ccccc32)CC1` were 94%, 75% and 29%.
For `CCCC1(NC[C@@H](O)[C@H](Cc2ccccc2)NC(=O)c2cc(NCC)cc(N3CCCCS3(=O)=O)c2)CCCCC1.Cl` the same measures were 100%, 98% and 4%.
Regarding `O=C(O)C(F)(F)F.Oc1ccc(CC2CCCN(c3nc(NCCCOc4ccccc4-c4ccccc4)nc(N4CCNCC4)n3)C2)cc1` (centres undefined), the Inhibition in experiment [1] was 95%; in experiment [2] it was 77%; in experiment [3] it was 56%.
Taken in the same sequence, the figures for `O=C(Nc1cccc(C(F)(F)F)c1)NC1CCN(c2ccnc3ccccc23)CC1.O=C(O)C(F)(F)F` were 100%, 43% and 23%.
Taken in the same sequence, the figures for `CC1CCC2(CC1)N=C(N)N=C(N)N2OCc1cc2ccccc2c2ccccc12` (centres undefined) were 97%, 41% and 27%.
For `FC(F)(F)c1ccc(N2CCCN(Cc3cccc(-c4ccccc4CNCc4ccc5c(c4)OCO5)c3)CC2)nc1.O=C(O)C(F)(F)F` the same measures were 87%, 11% and 23%.
With `COc1cccc(CNC[C@@H](O)[C@H](Cc2ccccc2)NC(=O)c2cc(NC(C)C)cc(N3CCCCS3(=O)=O)c2)c1.O=CO`, the values for the Inhibition in experiment [1], in experiment [2] and in experiment [3] were 89%, 97% and 1%, respectively.
For `Fc1ccc2[nH]c(-c3ccc(-c4ccc(CNCCc5ccncc5)cc4)cc3)nc2c1.O=C(O)C(F)(F)F` the same measures were 100%, 97% and 23%.
For `CN(C)CCNC(=O)c1ccc2c(c1)ncn2-c1cc(OCc2ccccc2C(F)(F)F)c(C(N)=O)s1.CN(C)CCNC(=O)c1ccc2ncn(-c3cc(OCc4ccccc4C(F)(F)F)c(C(N)=O)s3)c2c1` the same measures were 90%, 8% and 0%.
Taken in the same sequence, the figures for `SC(=Nc1ccc(Cl)c(Cl)c1)NN=Cc1ccccn1` were 98%, 85% and 40%.
For the compound `Cc1csc(-c2nonc2NC(=O)COc2ccccc2C(C)C)n1`, the Inhibition in experiment [1] was 90%; in experiment [2] it was 85%; in experiment [3] it was 14%.
For `O=C(NC(c1ccccc1)c1ccccc1)C(c1cc2ccccc2o1)N1CCN(C(c2ccccc2)c2ccccc2)CC1` (centres undefined) the same measures were 95%, 78% and 0%.
Taken in the same sequence, the figures for `CN1CCN(Cc2ccc(-c3cccc(-c4nc5ccccc5[nH]4)c3)cc2)CC1.O=C(O)C(F)(F)F` were 93%, 6% and 21%.
`Cc1cccc2nc(-c3ccc(-c4cccc(CN5CCC(CCN6CCCCC6)CC5)c4)s3)[nH]c12.O=C(O)C(F)(F)F`: the Inhibition in experiment [1] worked out at 100%; in experiment [2], 100%; in experiment [3], 99%.
Turning to `Cc1cccc(-c2ccc3c(c2)CC(NCc2cccc(-n4ccnc4)c2)C3)c1` (centres undefined), the Inhibition in experiment [1] is recorded as 100%; in experiment [2], 49%; in experiment [3], 11%.
Taken in the same sequence, the figures for `NC(=O)c1cccc(C(=O)Nc2ccc(-c3cccc(-c4nc5cc(C(F)(F)F)ccc5[nH]4)c3)cc2)c1` were 100%, 86% and 74%.
Taken in the same sequence, the figures for `Cc1nc2nc(N)nc(N)c2c(C)c1Cc1cccc(C(F)(F)F)c1.Cl` were 89%, 23% and 65%.
For `O=C(NCCCCN1CCC(c2ccc3c(c2OCC2COCO2)CCCC3)CC1)c1ccc(-c2ccc(C(F)(F)F)cc2)cc1` (centres undefined) the same measures were 99%, 45% and 91%.
Regarding `CCCCCCCc1c(C)nc2cc(OC)ccc2c1O`, the Inhibition in experiment [1] came to 99%; in experiment [2] it was 98%; in experiment [3], 5%.
For `CC[C@H](C)CNC(=O)c1ccnc(-c2ccc(CN3CCC(N4CCCC4)CC3)cc2)c1.O=C(O)C(F)(F)F` the same measures were 99%, 84% and 13%.
Taken in the same sequence, the figures for `CN(C)CCOc1cccc(NC(=O)Nc2ccc(-c3ccccc3)cc2)c1.O=C(O)C(F)(F)F` were 90%, 16% and 11%.
Taken in the same sequence, the figures for `O=C(Cn1nc(Br)nc1[N+](=O)[O-])NCC1CCCCC1` were 96%, 57% and 0%.
In the case of `O=C(Nc1ccc(C(=O)N2CCN(CCN3CCN(c4cccc(C(F)(F)F)c4)CC3)CC2)cc1)c1ccc(OC(F)(F)F)cc1`, the values for the Inhibition in experiment [1], in experiment [2] and in experiment [3] were 95%, 25% and 38%, respectively.
With `Cc1cc(Nc2ccccc2)nc(Nc2ccccc2)n1`, the Inhibition in experiment [1] came out at 96%; in experiment [2], 74%; in experiment [3] it was 0%.
For `N#Cc1ccc(C(=O)Nc2cc(-c3cccc(O)c3)cc3[nH]ncc23)cc1` the same measures were 90%, 79% and 15%.
For `CCCc1cc(Cc2cnc(N)nc2N)cc(CCC)c1OCCCCC(=O)O` the same measures were 95%, 23% and 18%.
For `C=CCN(c1nc(NC)nc(NCc2c(OC)cccc2OC)n1)C1CCCC1` the same measures were 85%, 70% and 18%.
As to `FC(F)(F)c1ccc2[nH]c(-c3ccc(-c4ccc(CNCCN5CCNCC5)cc4)cc3)nc2c1.O=C(O)C(F)(F)F`, the Inhibition in experiment [1] is on record as 92%; in experiment [2], 74%; in experiment [3] it was 13%.
For `CCc1ccc(CN2CCC(CNC(=O)c3cc(-c4cccc(F)c4)cs3)C2)cc1.O=C(O)C(F)(F)F` (centres undefined) the same measures were 84%, 4% and 23%.
Taken in the same sequence, the figures for `O=C(O)C(F)(F)F.c1ccc(CN2CCC(NCc3ccc(-c4cccc(CNC5CCCC5)c4)cc3)CC2)cc1` were 100%, 100% and 55%.
